PriA SSB inh: blocks PriA binding to SSB C-terminal tail; AlphaScreen SSBct-PriA binding, biotinylated peptide; inhibition, % at 33 µM; 430,000 tested, 0.6% active; AID 1272365; in the data active = inhibition mostly above about 37%, no sharp cut-off; inactive = mostly below about 20%;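 also: plate controls were negative control peptide for no effect and reference peptide for full effect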
PrP 5UTR inh: suppresses PrP 5' UTR mRNA reporter expression. cell-based PrP 5' UTR mRNA reporter, plate reader. inhibition, % (concentration not given with the values). 340,000 tested, 0.35% active. AID 488862; in the data active = inhibition above about 52%; also: 0 = median of the neutral control wells
PfHsp40 yeast: rescue of PfHsp40-mediated yeast toxicity; S. cerevisiae expressing PfHsp40, growth rescue, ATP luminescence; 340,000 tested, 0.68% active; growth rescue, % at 12.5 µM; in the data active = growth rescue above about 28%, passing the limit was not always enough;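 also: yeast W303a lacking pdr1 and pdr3 grown in galactose medium; growth measured after three days at 30 °C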
RecA splice inh: Mtb RecA intein splicing inhibition | 290,000 tested, 0.75% active | inhibition, % (no concentration beside the values) | cell-free RecA intein splicing, fluorescence | AID 2221; in the data active = inhibition above about 30%;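 also: 0% = vehicle wells and 100% = reference inhibitor control wells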
PrPC surface inh: reduces human prion protein on the cell surface | P04156 | cell surface PrPC, TR-FRET read-out | inhibition, % at 13.8 µM | 370,000 tested, 0.43% active; in the data active = inhibition above about 24%; also: 0% = median of the test wells and 100% = reference compound wells
BJeLR lethal: BJeLR cell viability loss. BJeLR (HRASV12) viability, CellTiter-Glo ATP luminescence, 48 h. inhibition, % (concentration not given with the values). 300,000 tested, 0.17% active; in the data active = inhibition above about 50%
PrPC TRFRET cf: cell surface PrPC inhibition, TR-FRET confirmation; inhibition, % at 13.8 µM; 1,500 tested, 65% active; AID 743200; cell surface PrPC level; shares compounds with PrPC surface inh; in the data active = inhibition above about 25%
LD9 cytotox: LD9 cell cytotoxicity, PrPc inhibitor counter-screen. shares compounds with PrPC surface inh. LD9 cells cytotoxicity, luminescence viability. inhibition, % at 13.8 µM. 1,500 tested, 29% active. AID 743201; in the data active = inhibition above about 9.5%
Starred values were filed as active, the others as inactive; ? = inconclusive; · = no result shown; ! = not active in a repeat. Rows were chosen to be rich in hits. Some 1.9% of all compounds tested hit in one or more screens of this group.

SMILES	PriA SSB inh	PrP 5UTR inh	PfHsp40 yeast	RecA splice inh	PrPC surface inh	BJeLR lethal	PrPC TRFRET cf	LD9 cytotox
Cc1csc(NC(=O)CSc2nc3c(c(=O)n2Cc2ccccc2)SCC3)n1	-4.0	·	·	·	·	·	·	·
O=C1OCCC1Sc1ncnc2sc3c(c12)CCC3 (stereo unspecified)	-21.3	-5.2	2.9	-0.4	56.1*	1.2	63.7*	-5.7
COc1ccc(CNC(=O)c2ccc3c(c2)N(C)CCS3)cc1	4.7	-17.5	-0.2	-6.7	12.4	7.4	·	·
O=[N+]([O-])c1ccc(/C=N/Nc2nc(-c3ccccc3)c3cc(Br)ccc3n2)o1	·	-15.1	0.6	6.1	-2.9	3.0	·	·
N#CC(=C=[N-])C1=C(C#N)C(c2ccccc2F)C([n+]2ccccc2)C(O)(C2CC2)N1 (stereo unspecified)	-8.1	1.4	-0.4	-0.1	62.7*	5.0	22.1	-0.3
COc1ccc(Cl)cc1N/C(N)=N/c1nc(C)cc(=O)[nH]1	·	-36.2	-0.2	-0.9	32.3*	3.8	4.1	-0.7
O=S(=O)(NCCN1CCOC(c2ccccc2)C1)c1cccs1 (stereo unspecified)	-15.0	·	·	·	·	·	·	·
CC(=O)Nc1cccc(NC(C)=O)n1	-13.9	-8.1	0.0	-0.8	6.7	-2.2	·	·
Clc1ccc(Cn2ncc3c(N4CCCCC4)ncnc32)cc1	-16.2	-7.5	3.5	6.6	6.0	0.7	·	·
CCCCc1c(C)nc2ccc(Br)cc2c1SCCC#N	·	·	·	3.0	·	·	·	·
CCOC(=O)/C(=C\c1ccccc1)C(=O)c1cc(C(C)=O)c(Nc2ccccc2)s1	-3.0	-43.7	0.8	6.8	-8.0	6.0	·	·
O=C(NCc1ccncc1)C(=O)Nc1nc(C23CC4CC(CC(C4)C2)C3)cs1	14.3	-16.5	-1.6	6.3	35.4*	22.1	36.0*	2.0
COC(=O)CCCCCc1ccc(C(C)=O)s1	-13.9	-11.4	-0.9	0.6	62.5*	6.8	77.0*	-0.3
COc1ccc(OC)c(-c2csc(NC(=O)Cn3[nH]c(=O)c4ccccc4c3=O)n2)c1	6.8	1.5	0.1	11.8	26.8*	-2.2	25.4*	38.0*
CCC(CO)Oc1cc(NCc2ccc(C)c(C)c2)c2ncn(C(C)C)c2c1 (stereo unspecified)	36.2	-12.8	0.1	·	2.4	·	·	·
CN(C)S(=O)(=O)c1ccc(C(=O)OCc2cc(-c3cccs3)on2)cc1	-1.0	·	·	·	·	·	·	·
CCCCCCSc1ccc(-c2nc3ccc(Cl)cn3c2NCCCC)cc1OC	-16.1	-11.2	-1.4	·	33.4*!	·	8.6	0.2
CCOCc1c(C(=O)Nc2ccc3nc(N4CCOCC4)sc3c2)oc2ccccc12	-17.9	-19.9	?	·	33.4*	·	15.7	6.4
CN(c1ccccc1)S(=O)(=O)c1ccc(NC(=O)c2nc(S(C)(=O)=O)ncc2Cl)cc1	-2.4	3.4	1.1	2.6	41.2*	4.7	93.3*	97.8*
COc1ccc(S(=O)(=O)N2CCOCC2)cc1C(=O)Nc1ccc(N2CCCCCC2)cc1	7.1	-15.8	-0.1	·	30.8*	·	29.5*	6.9
COc1ccc2nc(NC(=O)c3cccs3)sc2c1	-6.0	·	·	-3.4	27.0*	8.6	15.2	4.5

Screening results as filed in PubChem.
